Growth data for seven compounds are collected here from PubChem BioAssay (NCI).

This is part of a sample that, as a whole, favours compounds with a hit. Of some 83,000 tested, about 20% had one in any assay.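 A percent growth of 40 corresponds to 60% growth inhibition; 0 means no net growth; -100 means all cells died. Active threshold: below 10.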 Unmarked numbers belong to inactive results. Activity calls are given as the source filed them.

Among the test systems are SR leukemia; RPMI-8226 leukemia; OVCAR-8 ovarian; OVCAR-5 ovarian; OVCAR-4 ovarian; SK-OV-3 ovarian; IGROV1 ovarian; OVCAR-3 ovarian; HS 578T breast; NCI/ADR-RES ovarian; T-47D breast; BT-549 breast; MDA-MB-435 melanoma; SW-620 colon; MCF7 breast; HCT-116 colon; HCC-2998 colon; KM12 colon.
Common to all, as to assay: NCI-60 one-dose screen, 48 h (100 = growth as untreated, 0 = no growth, -100 = all killed)
Common to all, as to conditions: 10 µM unless noted

With `N#C/C(=C\c1ccc(-c2ccc(Br)cc2)o1)c1nc(-c2cccs2)cs1`, the growth in the experiment with SR leukemia was 90.4%; in the experiment on RPMI-8226 leukemia, 92.8%; in the experiment on OVCAR-8 ovarian, 106%; with OVCAR-5 ovarian it was 95.6%; in the experiment with OVCAR-4 ovarian it was 96.3%; in the experiment on SK-OV-3 ovarian, 111%. Moreover, the growth with IGROV1 ovarian was 88.1%; in the experiment with OVCAR-3 ovarian, 110%; in the experiment with HS 578T breast, 108%; in the experiment with NCI/ADR-RES ovarian, 95%; with T-47D breast, 40%; with BT-549 breast, 96.8%. In addition, the growth with MDA-MB-435 melanoma is 101%; in the experiment on SW-620 colon, 99.8%; with MCF7 breast, 28.9%; in the experiment on HCT-116 colon, 91%; in the experiment with HCC-2998 colon it was 91.8%; with KM12 colon it was 95.9%.
For `COC(=O)[C@]12CC[C@@H](C)[C@H](C)[C@@H]1C1=CC[C@@H]3[C@@]4(C)C[C@@H](O)[C@H](O)[C@@](C)(CO)C4=CC[C@@]3(C)[C@]1(C)CC2`, the growth in the experiment with SR leukemia was -24.8% (active); in the experiment on RPMI-8226 leukemia it was -15.2% (active); with OVCAR-8 ovarian, -22.9% (active); in the experiment on OVCAR-5 ovarian, -66% (active); in the experiment on OVCAR-4 ovarian, -55.5% (active); in the experiment on SK-OV-3 ovarian, -5.82% (active). The growth was -40% (active) in the experiment with IGROV1 ovarian; -61.8% (active) with OVCAR-3 ovarian; -35.1% (active) with HS 578T breast; -45.6% (active) in the experiment with NCI/ADR-RES ovarian; -26.5% (active) with T-47D breast; -80.2% (active) in the experiment with BT-549 breast. Besides, the growth with MDA-MB-435 melanoma is -53.1% (active); in the experiment on SW-620 colon, -55.5% (active); in the experiment with MCF7 breast, -37.1% (active); in the experiment with HCT-116 colon it was -37.5% (active); in the experiment on HCC-2998 colon, -86.5% (active); with KM12 colon, -70.8% (active).
As for `CC(C)c1cc(C(=O)O)c(O)c(C(C)C)c1.CC(C)c1cc(C(=O)O)c(O)c(C(C)C)c1.[Mn]`, the growth was 93.5% in the experiment on SR leukemia; 98% with RPMI-8226 leukemia; 101% in the experiment with OVCAR-8 ovarian; 116% in the experiment on OVCAR-5 ovarian; 96.3% in the experiment with OVCAR-4 ovarian; 110% with SK-OV-3 ovarian. Further, the growth in the experiment with IGROV1 ovarian is 114%; in the experiment with OVCAR-3 ovarian, 96.9%; with HS 578T breast, 107%; with NCI/ADR-RES ovarian, 118%; with T-47D breast, 82%; with BT-549 breast, 91.2%. The growth in the experiment on MDA-MB-435 melanoma was 108%; with SW-620 colon, 106%; in the experiment with MCF7 breast, 104%; with HCT-116 colon it was 103%; in the experiment with HCC-2998 colon it was 134%; with KM12 colon, 98.1%.
As for `CCCCC[C@H]1CC=C2C(=O)C(Cl)=C[C@@H]2CC=CCCCC(=O)O[C@@H](CCCCC)CC=C2C(=O)C(Cl)=C[C@@H]2CC=CCCCC(=O)O[C@@H](CCCCC)CC=C2C(=O)C(Cl)=C[C@@H]2CC=CCCCC(=O)O1`, the growth in the experiment with SR leukemia is 6.25% [8 µM] (active); in the experiment with RPMI-8226 leukemia, 2.73% [8 µM] (active); in the experiment with OVCAR-8 ovarian it was -17.1% [8 µM] (active); in the experiment with OVCAR-5 ovarian it was 144% [8 µM]; with OVCAR-4 ovarian, 59.9% [8 µM]; in the experiment with SK-OV-3 ovarian, 120% [8 µM]. In addition, the growth in the experiment with IGROV1 ovarian is 36% [8 µM]; in the experiment with OVCAR-3 ovarian, 17.3% [8 µM]; with HS 578T breast, 78% [8 µM]; in the experiment with NCI/ADR-RES ovarian, 96.2% [8 µM]; with T-47D breast it was 61% [8 µM]; with BT-549 breast, 67.6% [8 µM]. Further, the growth is 25.1% [8 µM] in the experiment with MDA-MB-435 melanoma; 16.5% [8 µM] in the experiment with SW-620 colon; 29.9% [8 µM] in the experiment with MCF7 breast; 11.4% [8 µM] in the experiment with HCT-116 colon; 99.1% [8 µM] in the experiment on HCC-2998 colon; 91.2% [8 µM] with KM12 colon.
Consider `Oc1ccc(Nc2ccccc2)cc1`, for which the growth in the experiment with SR leukemia was 94.2%; in the experiment on RPMI-8226 leukemia it was 97.5%; in the experiment with OVCAR-8 ovarian it was 96%; with OVCAR-5 ovarian it was 123%; with OVCAR-4 ovarian, 70.5%; in the experiment with SK-OV-3 ovarian, 97.9%. For the same compound, the growth with IGROV1 ovarian is 101%; with OVCAR-3 ovarian it was 94.2%; in the experiment with HS 578T breast it was 105%; with NCI/ADR-RES ovarian, 87.8%; in the experiment with T-47D breast, 91.7%; in the experiment on BT-549 breast it was 74%. In addition, the growth is 75.8% in the experiment with MDA-MB-435 melanoma; 88.7% with SW-620 colon; 89.2% in the experiment on MCF7 breast; 99.2% in the experiment on HCT-116 colon; 107% in the experiment on HCC-2998 colon; 79.1% with KM12 colon.
As for `COc1cc2nc(Cl)nc(Nc3cccc(C(=O)/C=C/c4ccc(Br)cc4)c3)c2cc1OC`, the growth was 14.7% with SR leukemia; -2.21% (active) in the experiment on RPMI-8226 leukemia; 84.7% in the experiment with OVCAR-8 ovarian; 102% in the experiment on OVCAR-5 ovarian; 93% in the experiment on OVCAR-4 ovarian; 96.7% in the experiment on SK-OV-3 ovarian. Further, the growth with IGROV1 ovarian is 86.8%; in the experiment with OVCAR-3 ovarian, 88.6%; with HS 578T breast, 98.4%; with NCI/ADR-RES ovarian, 92.2%; in the experiment with T-47D breast, 72.4%; in the experiment with BT-549 breast, 79.7%. The growth is 89.6% in the experiment with MDA-MB-435 melanoma; 15.1% in the experiment with SW-620 colon; 31.7% in the experiment with MCF7 breast; 15.8% in the experiment on HCT-116 colon; 104% with HCC-2998 colon; 78.1% with KM12 colon.
Regarding `C[Si](C)(C)Cc1ccccc1`, the growth was 143% in the experiment on SR leukemia; 71.6% in the experiment with RPMI-8226 leukemia; 107% with OVCAR-8 ovarian; 94.1% in the experiment with OVCAR-5 ovarian; 113% in the experiment with OVCAR-4 ovarian; 112% in the experiment on SK-OV-3 ovarian. The growth with IGROV1 ovarian is 125%; in the experiment on OVCAR-3 ovarian, 127%; in the experiment with HS 578T breast it was 120%; in the experiment on NCI/ADR-RES ovarian, 105%; in the experiment on T-47D breast, 113%; in the experiment on BT-549 breast, 110%. Moreover, the growth with MDA-MB-435 melanoma is 113%; in the experiment with SW-620 colon, 107%; with MCF7 breast, 105%; in the experiment with HCT-116 colon it was 107%; in the experiment on HCC-2998 colon, 114%; in the experiment on KM12 colon it was 108%.
